Compounds with a hit are over-represented: about 4.7% of the library has one in this group of screens.
D1 agonist: activates the human D1 dopamine receptor. actives 1% (n = 360,000). activation, % at 2 µM. HEK293 T-REx D1 cells, calcium flux, agonist mode. AID 504660; further: 0% is about no effect
Target sequence (P21728 whole entry, looked up): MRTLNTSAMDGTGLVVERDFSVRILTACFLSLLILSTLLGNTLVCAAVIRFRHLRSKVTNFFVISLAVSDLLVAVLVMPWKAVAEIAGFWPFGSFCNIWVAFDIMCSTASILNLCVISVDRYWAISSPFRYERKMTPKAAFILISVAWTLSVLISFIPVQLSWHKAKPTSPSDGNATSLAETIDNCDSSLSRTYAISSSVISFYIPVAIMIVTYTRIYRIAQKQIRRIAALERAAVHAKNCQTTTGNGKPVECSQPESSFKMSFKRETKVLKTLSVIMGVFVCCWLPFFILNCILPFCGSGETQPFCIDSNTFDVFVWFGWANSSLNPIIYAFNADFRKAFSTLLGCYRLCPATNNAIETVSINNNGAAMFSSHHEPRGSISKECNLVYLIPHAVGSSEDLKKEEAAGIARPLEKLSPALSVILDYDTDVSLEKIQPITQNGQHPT
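Inducible HEK293 T-REx D1 cells, force-coupled to calcium signalling, were plated at 4000 cells/well with tetracycline and held overnight at 30 C. After no-wash calcium dye loading, compound-evoked calcium rise over 180 s flagged agonists.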
D1 potentiator: potentiators of human D1 dopamine receptor. HEK293 TREx D1 cells, calcium flux, dopamine EC20 potentiation. potentiation, % at 10 µM. P21728. actives 0.036% (n = 360,000); in the data active means potentiation above about 30%; further: 0% is about no effect
TRHR ag: activates the human TRH receptor | P34981 | TRHR cells, calcium flux fluo-8, FDSS agonist mode | activation, % at 2 µM | actives 0.18% (n = 360,000) | AID 493084; further: 0% is about no effect
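TRHR-expressing cells loaded with fluo-8 calcium dye; 23 nL library compound pin-transferred, kinetic FDSS fluorescence (Ex 480/Em 530) recorded about 180 s for agonist-induced calcium release, before a 10 nM TRH EC20 addition for potentiator mode.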
D1 antagonist: antagonists of human D1 dopamine receptor; P21728; HEK293 TREx D1 cells, calcium flux, dopamine EC80; stronger effect = lower value; actives 3.2% (n = 360,000); AID 504652; activity change, negative = inhibition, % at 10 µM; in the data active means activity change below about -30%; further: on the % scale 0 is the no-effect control and ±100 the full control effect
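After overnight tetracycline induction at 30 C, force-coupled D1 HEK293 cells took up a no-wash calcium dye at room temperature. Compounds were added and monitored 180 s, and the response to EC80 dopamine was then recorded.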
TRHR enhancer: allosteric enhancers of human TRH receptor; enhancement, % at 2 µM; TRHR cells, fluo-8 calcium fluorescence, EC20 TRH enhancement; P34981; AID 493056; actives 0.66% (n = 360,000); in the data active means enhancement above about 30%; further: 0% is about no effect
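Enhancer read-out: after compound pinning and an initial kinetic agonist-mode read, an EC20 of TRH (10 nM final) was injected and fluo-8 calcium signal (Ex 480/Em 530) followed at 1 s/cycle for 100 cycles in TRHR-expressing cells.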
Starred values were filed as active, the others as inactive; · = not tested or not shown; ! = repeats disagree. Unless noted, no stated cut-off is given here; in the data, active means activation above about 30%; inactive means the rest.

SMILES	D1 agonist	D1 potentiator	TRHR ag	D1 antagonist	TRHR enhancer
C[C@H](NC(=O)C1(c2ccccc2)CCN(C(=O)OC(C)(C)C)CC1)C(=O)N[C@@H](C(=O)O)c1ccccc1	0	-1	0	6	-3
Cc1onc(-c2ccccc2)c1C(=O)N(Cc1ccccc1)C(C)C	0	-4	0	-7	-1
c1csc(-c2noc(COc3ccc4c(c3)CCCC4)n2)c1	27	-2	0	-39*	10
Cc1cn(C)c(CC(=O)Nc2cccc(C#N)c2)c1C(=O)O	0	-2	0	-14	32*
Cc1ccc(S(=O)(=O)N(C)C)cc1NC(=O)COC(=O)c1ccc2ccccc2n1	0	1	0	-55*	6
CCOC(=O)c1ccc(NC(=O)Cn2cc3c(n2)CCC(C)C3)cc1 (stereo not drawn)	-2	-3	0	-30*	2
CCOC(=O)N1CCC2(CC1)C(C#N)=C(N)Oc1n[nH]c(CSc3ccc(C)cc3)c12	2	-2	1	-39*	-1
CN(c1ccc(C(=O)Nc2ccccc2Sc2ccccc2)cc1)S(C)(=O)=O	17	-3	2	-40*	1
O=C(COC(=O)COc1ccc2ccccc2c1)NCC(F)(F)F	25	3	0	-32*	-7
Cc1ccc(C)c(N2CCN(CCCNC(=O)Cn3ncc4c([nH]c5ccccc54)c3=O)CC2)c1	-2	4	0	-25	4
O=C(Nc1cccc(Cl)c1)Nc1cnccn1	13	-7	0	-45*	-6
Cc1oncc1C(=O)N1CCCC(CO)(Cc2ccc(F)cc2F)C1 (stereo not drawn)	0	2	0	3	9
N#CN1CCC(NC(=O)c2ccc(C(F)(F)F)cc2)CC1	0	-5	-1	-1	2
CCc1ccc(Nc2n[n+](-c3ccccc3)c(-c3c(Cl)cccc3Cl)s2)cc1	93*	-7	0	-69*	-9
Cc1cccc(CS(=O)(=O)c2ncc(Cl)c(C(=O)NCc3ccccc3)n2)c1	2	-6	-1	-32*	-14
O=C(NCc1ccccc1)C1CCN(S(=O)(=O)c2ccc3c(c2)CCCN3C(=O)C2CCC2)CC1	1	-5	-1	-13	-5
Cc1ccccc1Nc1nc2ccccc2s1	37*	-8	0	12	9
C=C(C)Cn1c(SCC(=O)c2ccccc2)nc2sc3c(c2c1=O)CCCC3	1	-2	-1	-1	7
COc1ccc(C(=O)C2CCCN(Cc3cn[nH]c3-c3ccccc3)C2)cc1OC (stereo not drawn)	5	-6	0	-31*	-4
O=C1OC2(c3ccccc31)c1cc(I)c(O)c(I)c1Oc1c2cc(I)c(O)c1I	411*	-1	242*	-42*	-10
CCOC(=O)C1CCN(C(c2cccs2)c2sc3nc(C)nn3c2O)CC1 (stereo not drawn)	0	-10	0	3	-4
Cc1ccc(NCc2ccccc2-c2nnc(-c3ccccc3Cl)o2)c(C)c1	-1	-2	0	11	-3
CCN1CCCC1CN=Cc1c(O)n(-c2ccccc2)c(=O)c2ccccc12 (stereo not drawn)	1	-8	0	-78*	9
COc1ccc(C(=O)NCc2nnc(SCC(=O)NCc3ccco3)o2)cc1OC	2	-1	1	-41*	-2
CCN(CC)CCNC(=O)c1ccc(NC(C)=O)cc1	2	-4	1	-34*!	24
SMILES	D1 agonist	D1 potentiator	TRHR ag	D1 antagonist	TRHR enhancer
Cc1ccc(NC(=O)N2CCN(c3nnc(C)c4c(C)n(-c5ccccc5)nc34)CC2)c(Cl)c1	3	-4	0	-7	-3
O=C(CNC(=O)c1ccccc1)OC1CCCCC1	0	-6	-1	-18	33*
C=Cc1cc(F)c(S(=O)(=O)N2CCN(S(=O)(=O)c3ccc4c(c3)OCCO4)CC2)cc1F	4	2	-2	-11	2
COc1ccc(CNC(=O)c2cnc(N3CCCC3)nc2C)cc1	-1	1	0	-44*	-2
CC1CN(C(=O)CCN2C(=O)c3ccccc3C2=O)CC(C)O1 (stereo not drawn)	2	-9	1	-32*	4
O=C(O)c1ccc(S(=O)(=O)NCc2cccnc2)cc1	2	-2	0	2	35*
CCCc1c(C)[nH]c2ccc(C(=O)O)cc2c1=S	2	2	-1	9	6
COc1ccc(Nc2ncc3c(n2)CCN(Cc2cc(Br)cs2)C3)c(OC)c1	0	1	0	-1	-4
CCNC(=O)COC(=O)c1cc(C)n(-c2ccccc2)c1C	8	0	-1	-55*	7
COc1ccc(NC(=O)CSc2oc(-c3ccco3)nc2S(=O)(=O)c2ccccc2)c(OC)c1	4	0	0	5	7
COCCNC(=O)c1nn(-c2ccc(C)cc2)c(=O)n(C)c1=O	0	-1	1	-2	-5
CCCCCn1ncc2c3sc(C)cc3n(C)c2c1=O	2	-2	-2	-2	-2
Cc1oc(-c2cccc(Cl)c2)nc1CS(=O)(=O)CC(=O)NCc1ccccc1Cl	3	-1	1	-9	-19
O=C(Oc1ccc(O)cc1)C12CC3CC(CC(C3)C1)C2	41*	21	9	-8	-3
CCc1ccc(NC(=O)CSc2nc3ncccc3[nH]2)cc1	0	0	-1	-18	14
CC(NC(=O)CN(c1ccc(Cl)cc1Cl)S(=O)(=O)c1ccccc1)c1ccccc1 (stereo not drawn)	0	-4	-1	-6	-8
O=C(c1cc(-c2ccc(Cl)cc2)on1)N1CCc2ccccc2C1	2	-5	1	-1	-1
CCc1ccc(-c2nc(CN3CCC(C(=O)NCCc4ccc(Cl)cc4)CC3)c(C)o2)cc1	1	6	0	2	8
CCOc1ccccc1OCC(=O)OCC(=O)NNC(=O)c1ccc([N+](=O)[O-])cc1	6	-3	0	-16	30*
COc1ccc(NC(=O)CCc2c(C)nc3cc(-c4cccc(F)c4)nn3c2C)cc1Cl	0	-7	0	-23	40*
CCc1ccc(-n2c(=O)c3cccnc3n2CC(=O)NCc2ccccc2)cc1	11	-4	1	13	-3
CCc1ccc(CNC(=O)Cc2ccc(NC(=O)N3CCSc4ncccc43)cc2)cc1	2	-3	0	-18	-5
COc1ccc([N+](=O)[O-])cc1NC(=O)CCS(=O)(=O)c1ccc(Br)cc1	3	-8	-1	-33*	-1
O=C(O)CC1S/C(=N/N=C/C2CC=CCC2)NC1=O (stereo not drawn)	2	-6	1	-35*	6
CCN(CC)CCCNC(=O)c1cc(-c2ccc(O)cc2)on1	5	-5	0	-44*	16

Assay outcomes deposited in PubChem by National Center for Advancing Translational Sciences (NCATS).
